Assay outcomes deposited in PubChem BioAssay by National Center for Advancing Translational Sciences (NCATS).
POLK inh: qHTS for Inhibitors of Polymerase Kappa; DNA polymerase kappa (Homo sapiens), Q9UBT6; purified Pol kappa, fluorescent DNA synthesis assay, 10 min; Potency, µM (doses to about 107 µM), inactives show at the highest dose activity, negative = inhibition, hits mostly inhibitors; 0.53% of 400,000 active; AID 588579, 2011; also: % is scaled to controls: 0 for no effect and ±100 for the full control effect
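Activity was followed as the change in fluorescence between reads at 0 and 10 min after starting the reaction with 50 nM substrate. Beforehand, 10 nM polymerase had been preincubated with compound for 15 min at room temperature.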
WRN inhibitor: qHTS for Inhibitors of WRN Helicase | Bifunctional 3'-5' exonuclease/ATP-dependent helicase WRN (Homo sapiens), Q14191 | WRN helicase unwinding, fluorescent forked duplex, kinetic | Potency, µM (top dose mostly 114 µM), inactives show at the top dose activity change, negative = inhibition, most hits filed as inhibitors | 0.46% of 360,000 active | AID 651768, 2012; also: % is scaled to controls: 0 for no effect and ±100 for the full control effect; nearly all actives have a fitted effect of over 55% in size
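Kinetic red-fluorescence monitoring (525/598 nm) tracks WRN helicase activity after 100 nM fluorophore-quencher forked duplex and 2 mM ATP are added to 20 nM enzyme pretreated 15 min at room temperature with compound.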
Pol iota inh: qHTS for Inhibitors of Polymerase Iota; DNA polymerase iota (Homo sapiens), Q9UNA4; Pol iota fluorescent replication assay, 10 min; Potency, µM (highest dose often 115 µM), without a hit: at the highest dose activity, negative = inhibition, usual class: inhibitors; 1% of 390,000 active; AID 588590, 2011
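Pol iota at 10 nM preincubated 15 min with compounds at room temperature; reaction started with fluorescent substrate, 50 nM final. Fluorescence read kinetically at 0 and 10 min; buffer-only wells as negative control.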
Pol beta inh: qHTS Assay for Inhibitors of DNA Polymerase Beta; Potency, µM (series often up to 114 µM), inactives show top-dose activity change, negative = inhibition, most hits filed as inhibitors; P06746; AID 485314, 2010; Pol beta primer extension/strand displacement, fluorescence kinetic; 1.3% of 340,000 active; also: % is scaled to controls: 0 for no effect and ±100 for the full control effect
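Enzyme-only controls used 10 nM Pol beta; buffer lacking enzyme served as negative control. Compound preincubated 15 min, then 50 nM substrate added; 0 and 10 min reads at room temperature.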
POLH inh: qHTS for Inhibitors of Polymerase Eta; Potency, µM (titrated, usually from 114 µM), for inactives: at the top dose activity change, negative = inhibition, hits mostly inhibitors; AID 588591, 2011; recombinant Pol eta, fluorescent DNA replication assay; 1.2% of 390,000 active; DNA polymerase eta (Homo sapiens), Q9Y253; also: % is scaled to controls: 0 for no effect and ±100 for the full control effect
Target sequence (Q9Y253 whole entry, looked up): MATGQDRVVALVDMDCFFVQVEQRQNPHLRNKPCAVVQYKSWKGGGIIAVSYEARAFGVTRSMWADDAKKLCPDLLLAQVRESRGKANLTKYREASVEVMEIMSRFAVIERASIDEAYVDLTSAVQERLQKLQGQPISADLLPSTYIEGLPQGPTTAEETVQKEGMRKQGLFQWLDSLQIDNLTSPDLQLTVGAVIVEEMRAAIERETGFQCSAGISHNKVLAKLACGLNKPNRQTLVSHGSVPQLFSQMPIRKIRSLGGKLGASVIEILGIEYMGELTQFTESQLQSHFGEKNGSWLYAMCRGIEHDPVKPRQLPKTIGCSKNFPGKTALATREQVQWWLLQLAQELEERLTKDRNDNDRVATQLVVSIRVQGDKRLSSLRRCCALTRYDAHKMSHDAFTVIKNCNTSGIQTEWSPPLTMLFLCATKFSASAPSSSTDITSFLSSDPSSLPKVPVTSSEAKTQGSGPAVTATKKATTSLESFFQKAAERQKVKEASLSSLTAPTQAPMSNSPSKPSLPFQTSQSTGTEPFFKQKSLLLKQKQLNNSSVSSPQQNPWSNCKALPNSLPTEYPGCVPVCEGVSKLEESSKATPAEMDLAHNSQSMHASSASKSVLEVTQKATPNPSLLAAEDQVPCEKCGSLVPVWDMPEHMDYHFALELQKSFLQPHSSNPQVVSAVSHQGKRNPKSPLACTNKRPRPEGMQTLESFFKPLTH
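Fluorescent replication assay: 50 nM final substrate added after a 15 min room-temperature compound preincubation with 10 nM enzyme. Signal taken at 0 min and again at 10 min.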
FEN1 inh: qHTS Assay for the Inhibitors of Human Flap endonuclease 1 (FEN1); Recombinant FEN1 flap cleavage, fluorescence, 15 min; 0.35% of 390,000 active; Potency, µM (series often up to 114 µM), for the others: top-dose activity change, negative = inhibition, actives largely listed as inhibitors; also: % is scaled to controls: 0 for no effect and ±100 for the full control effect; nearly all actives have a fitted effect of over 65% in size
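Recombinant FEN1 (10 nM) was preincubated with pin-transferred compounds for 15 min at room temperature, then flap DNA substrate (50 nM final) was added. Plates were read at 0 and 15 min, and normalized concentration–response data were fitted to a four-parameter Hill equation.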
Numbers without * were called inactive; ? = inconclusive; / = no result shown; [ ] = another dose, or the depositor's remark. This is a sample that favours compounds with a hit; in the whole collection about 2.4% have one here. Calls follow the shape of the dose curve; as a rule, active = well fitted curve in the direction sought with a large enough effect; inconclusive = small, poorly fitted or top-dose-only effect, or another doubt; inactive = no such curve, though single readings can be large; an effect the other way counts as inactive or inconclusive. Potency is read from the fitted curve at half-maximal effect.

SMILES	POLK inh	WRN inhibitor	Pol iota inh	Pol beta inh	POLH inh	FEN1 inh
Cc1cc(C)c(NC(=O)Cn2c(=O)n(CCC(=O)NCc3ccccc3Cl)c(=O)c3sccc32)c(C)c1	13%	/	-4%	5%	/	4%
c1csc(-c2nc(N3CCN(Cc4ccc5c(c4)OCCO5)CC3)c3ccccc3n2)c1	0%	/	15%	/	/	-9%
NC(=O)C(CC(=O)O)NC(=O)[C@@H]1CCCNc2c(I)cc([N+](=O)[O-])cc2C(=O)N[C@@H](CO)C(=O)N[C@@H](Cc2ccc(O)cc2)C(=O)N1 (stereo partly drawn)	50µM*	?	?	-24%	16µM*	-9%
CCn1cc(C(=O)O)c(=O)c2cc(F)c(N3CCN(S(=O)(=O)c4ccc5c(c4)OCCO5)CC3)cc21	10%	1%	2%	1%	34%	6%
COc1cc(C(=O)/C=C/Nc2ccc(NC(C)=O)cc2)cc(OC)c1OC	-13%	-26%	-10%	71µM*	-21%	0%
O=C(O)c1ccc(N2C(=O)/C(=C/C=C/c3ccccc3)SC2=S)cc1	-3%[60.1 µM]	-7%[57.1 µM]	?	?	50µM*	-7%
CSc1nsc(SCC(=O)Nc2ccc(NC(C)=O)cc2)n1	-10%	-23%	45%	37%	-26%	9%
COc1ccc(NC(=O)CCCN2C(=O)/C(=C\c3ccco3)SC2=S)cc1	-28%	-12%	?	-16%	?	-4%
Cc1ccc(/C=c2\sc3nc(-c4ccco4)nn3c2=O)o1	28µM*	56µM*	?	28µM*	3.5µM*	?
O=C(Nc1cccc([N+](=O)[O-])c1)c1ccc2c(c1)C(=O)N(c1ccccn1)C2=O	-11%	-18%	-13%	45µM*	-20%	-31%
O/N=C(/C[n+]1cccc(Br)c1)c1ccc2ccccc2c1	-5%	/	35%	/	/	-10%
C[n+]1ccc(C(c2c[nH]c3ccccc23)c2cc[n+](C)c3ccccc23)c2ccccc21	79µM*	/	89µM*	/	/	18µM*
COc1ccc(N2CCN(S(=O)(=O)c3ccc(-n4cnnn4)c(C)c3)CC2)cc1	?	?	?	28µM*	32µM*	-16%
CCCCN(CCCC)C(=O)CN(C)S(=O)(=O)c1ccc2c(c1)c(=O)n(C)c(=O)n2C	-8%	/	11%	6%	-16%	-6%
COc1ccccc1N1CCN(C(=O)CSc2nc(-c3ccc(C(C)C)cc3)no2)CC1	-7%	/	14%	6%	-19%	0%
NN1C(=O)c2cccc3c(C(=O)O)ccc(c23)C1=O	-3%	4%	-15%	11%	?	4%
CSc1nc(-c2ccccc2)c(C#N)c(=O)[nH]1	-1%	6%	-22%	10%	-20%	-1%
Cc1ccc(C)c(S(=O)(=O)c2nnn3c2nc(N2CCCCC2)c2sccc23)c1	5%	/	12%	1%	-12%	-11%
O=C(N/N=C/c1ccc2c(c1)OCO2)c1ccc2c(c1)OCCO2	1%	-22%[57.1 µM]	-7%	-1%	-25%	-4%
O=C(CSc1nc2c([nH]c3ccccc32)c(=O)n1-c1ccc(Cl)cc1)N1CCOCC1	-4%[60.1 µM]	/	5%	1%	-7%	6%
CC(C)=CCc1c(O)ccc2c1OC(c1ccc(O)c(O)c1)CC2=O (stereo not drawn)	-14%	-7%	-30%	?	-15%	-21%
O=C(Cn1ncc2c3ccccc3n(Cc3ccc(Cl)cc3)c2c1=O)NCCCc1ccccc1	-7%	/	29%	?	-18%	-7%
O=C(O)CCc1ccc(-c2ccc(Cl)cc2)n1CC(=O)O	-9%	-12%	?	?	50µM*	4%
COc1cccc(/C=C2/NC(=O)N(CC(=O)Nc3ccc(C)cc3)C2=O)c1OCc1cccc(C(=O)O)c1	79µM*	?	?	50µM*	?	?
CCOc1ccc(/C=C/c2nc(C#N)c(N3CCCCC3)o2)cc1	-5%	/	22%	3%	-25%	12%
SMILES	POLK inh	WRN inhibitor	Pol iota inh	Pol beta inh	POLH inh	FEN1 inh
COC(=O)/C=C/c1cc(O)ccc1O	-3%[19.4 µM]	/	/	/	/	/
CCOc1cc(/C=N/Nc2nnc(C)n2N)ccc1O	-18%	17%	8.9µM*	-24%	-5%	-21%
COc1ccccc1CCNC(=O)Cn1ccc2cc(S(=O)(=O)N3CCCCC3)ccc21	?	/	89µM*	2%	-6%	?
COc1ccc(OC)c(S(=O)(=O)NCc2ccc3c(c2)CCN3C(=O)c2cccc(C)c2)c1	-12%[60.1 µM]	/	13%	10%	-21%	-14%
CN1CCc2nc3sc(C(=O)C45CC6CC(CC(C6)C4)C5)c(N)c3cc2C1	?	?	0%	50µM*	?	?
O=C(O)c1ccc(N=Nc2c(O)[nH]c3ccc(Br)cc23)cc1	-7%	-13%	-12%	1%	?	-12%
C1=Cc2ccccc2/C1=C\c1cc2c3c(c1)CCCN3CCC2	-8%	/	-12%	/	/	-31%
O=C(Nc1ccc(Cl)cc1)C1CCC(CNS(=O)(=O)c2ccc(Br)s2)CC1 (stereo not drawn)	0%	/	20%	-21%	-8%	-1%
CCOC(=O)N1CCN(/[N+]([O-])=N/OCOC)CC1	8%	/	24%	/	/	19%
O=C(NCc1ccco1)C1c2ccccc2Oc2ccccc21	?	?	?	18µM*	7.9µM*	-1%
Cc1cc[n+](CC(=O)c2ccc(F)cc2)c2ccccc12	-9%	/	0%	/	/	13%
C#CCOCCOCCOCCNc1nc(N2CCN(C(=O)Cn3cc(CCCN=C(N)N)nn3)CC2)nc(N2CCN(C(=O)[C@H]([C@@H](C)CC)n3cc(CCCCN)nn3)CC2)n1	-8%	-1%	?	/	-10%	-4%
CCOC(=O)CN1C(=N)N(c2nc(NC(C)C)nc(OC)n2)CC1=O	-1%	8%[11.6 µM]	79µM*	22%	0%	13%
CCc1sc(-c2cc3cccc(OC)c3oc2=O)nc1-c1cc(C)ccc1C	-98%	/	?	/	/	-26%
CC(=O)N(C)c1ccc(N=Cc2c(O)ccc3ccccc23)cc1	-6%	-2%	71µM*	0%	-4%	-4%
Cc1c(Cl)cccc1NC(=O)CNc1cccc(S(=O)(=O)N(C)C)c1	-6%	-5%	11%	79µM*	-11%	2%
O=C(NCC(c1ccco1)N1CCCC1)c1ccc(S(=O)(=O)Nc2ccccc2Cl)cc1 (stereo not drawn)	79µM*	-10%	?	/	?	10%
CN(C)/C=C/C(=O)/C=C/c1cn(-c2ncc(C(F)(F)F)cc2Cl)c2ccccc12	-21%	-11%	8%	25µM*	-17%	-12%
COc1cccc(/C=C(/C#N)c2ccc(Cl)cc2)c1OCc1cccc(C(=O)O)c1	-5%	-5%	57%	?	-1%	-3%
Cc1cc(C)cc(C(=O)Nc2ccc(-c3nc4ncccc4o3)cc2)c1	-9%	/	-4%	14µM*	?	11%
